Data on 26 compounds can be found in PubChem BioAssay AID1671202 (University of Kansas High Throughput Screening Laboratory, 2021).

The campaign covered roughly 190,000 compounds. About 6,900 (3.6%) were called active. Cut-off read from the data, not from the text of the source: active = inhibition above about 50%; inactive = the rest. Many of the other results were omitted from the sample, so actives are more common in it than they were.

As a reminder, the inhibition is the drop in the measured response relative to a control, in per cent.

Sequence of Huntingtin (Homo sapiens) (P42858 whole entry, looked up, stated change not applied): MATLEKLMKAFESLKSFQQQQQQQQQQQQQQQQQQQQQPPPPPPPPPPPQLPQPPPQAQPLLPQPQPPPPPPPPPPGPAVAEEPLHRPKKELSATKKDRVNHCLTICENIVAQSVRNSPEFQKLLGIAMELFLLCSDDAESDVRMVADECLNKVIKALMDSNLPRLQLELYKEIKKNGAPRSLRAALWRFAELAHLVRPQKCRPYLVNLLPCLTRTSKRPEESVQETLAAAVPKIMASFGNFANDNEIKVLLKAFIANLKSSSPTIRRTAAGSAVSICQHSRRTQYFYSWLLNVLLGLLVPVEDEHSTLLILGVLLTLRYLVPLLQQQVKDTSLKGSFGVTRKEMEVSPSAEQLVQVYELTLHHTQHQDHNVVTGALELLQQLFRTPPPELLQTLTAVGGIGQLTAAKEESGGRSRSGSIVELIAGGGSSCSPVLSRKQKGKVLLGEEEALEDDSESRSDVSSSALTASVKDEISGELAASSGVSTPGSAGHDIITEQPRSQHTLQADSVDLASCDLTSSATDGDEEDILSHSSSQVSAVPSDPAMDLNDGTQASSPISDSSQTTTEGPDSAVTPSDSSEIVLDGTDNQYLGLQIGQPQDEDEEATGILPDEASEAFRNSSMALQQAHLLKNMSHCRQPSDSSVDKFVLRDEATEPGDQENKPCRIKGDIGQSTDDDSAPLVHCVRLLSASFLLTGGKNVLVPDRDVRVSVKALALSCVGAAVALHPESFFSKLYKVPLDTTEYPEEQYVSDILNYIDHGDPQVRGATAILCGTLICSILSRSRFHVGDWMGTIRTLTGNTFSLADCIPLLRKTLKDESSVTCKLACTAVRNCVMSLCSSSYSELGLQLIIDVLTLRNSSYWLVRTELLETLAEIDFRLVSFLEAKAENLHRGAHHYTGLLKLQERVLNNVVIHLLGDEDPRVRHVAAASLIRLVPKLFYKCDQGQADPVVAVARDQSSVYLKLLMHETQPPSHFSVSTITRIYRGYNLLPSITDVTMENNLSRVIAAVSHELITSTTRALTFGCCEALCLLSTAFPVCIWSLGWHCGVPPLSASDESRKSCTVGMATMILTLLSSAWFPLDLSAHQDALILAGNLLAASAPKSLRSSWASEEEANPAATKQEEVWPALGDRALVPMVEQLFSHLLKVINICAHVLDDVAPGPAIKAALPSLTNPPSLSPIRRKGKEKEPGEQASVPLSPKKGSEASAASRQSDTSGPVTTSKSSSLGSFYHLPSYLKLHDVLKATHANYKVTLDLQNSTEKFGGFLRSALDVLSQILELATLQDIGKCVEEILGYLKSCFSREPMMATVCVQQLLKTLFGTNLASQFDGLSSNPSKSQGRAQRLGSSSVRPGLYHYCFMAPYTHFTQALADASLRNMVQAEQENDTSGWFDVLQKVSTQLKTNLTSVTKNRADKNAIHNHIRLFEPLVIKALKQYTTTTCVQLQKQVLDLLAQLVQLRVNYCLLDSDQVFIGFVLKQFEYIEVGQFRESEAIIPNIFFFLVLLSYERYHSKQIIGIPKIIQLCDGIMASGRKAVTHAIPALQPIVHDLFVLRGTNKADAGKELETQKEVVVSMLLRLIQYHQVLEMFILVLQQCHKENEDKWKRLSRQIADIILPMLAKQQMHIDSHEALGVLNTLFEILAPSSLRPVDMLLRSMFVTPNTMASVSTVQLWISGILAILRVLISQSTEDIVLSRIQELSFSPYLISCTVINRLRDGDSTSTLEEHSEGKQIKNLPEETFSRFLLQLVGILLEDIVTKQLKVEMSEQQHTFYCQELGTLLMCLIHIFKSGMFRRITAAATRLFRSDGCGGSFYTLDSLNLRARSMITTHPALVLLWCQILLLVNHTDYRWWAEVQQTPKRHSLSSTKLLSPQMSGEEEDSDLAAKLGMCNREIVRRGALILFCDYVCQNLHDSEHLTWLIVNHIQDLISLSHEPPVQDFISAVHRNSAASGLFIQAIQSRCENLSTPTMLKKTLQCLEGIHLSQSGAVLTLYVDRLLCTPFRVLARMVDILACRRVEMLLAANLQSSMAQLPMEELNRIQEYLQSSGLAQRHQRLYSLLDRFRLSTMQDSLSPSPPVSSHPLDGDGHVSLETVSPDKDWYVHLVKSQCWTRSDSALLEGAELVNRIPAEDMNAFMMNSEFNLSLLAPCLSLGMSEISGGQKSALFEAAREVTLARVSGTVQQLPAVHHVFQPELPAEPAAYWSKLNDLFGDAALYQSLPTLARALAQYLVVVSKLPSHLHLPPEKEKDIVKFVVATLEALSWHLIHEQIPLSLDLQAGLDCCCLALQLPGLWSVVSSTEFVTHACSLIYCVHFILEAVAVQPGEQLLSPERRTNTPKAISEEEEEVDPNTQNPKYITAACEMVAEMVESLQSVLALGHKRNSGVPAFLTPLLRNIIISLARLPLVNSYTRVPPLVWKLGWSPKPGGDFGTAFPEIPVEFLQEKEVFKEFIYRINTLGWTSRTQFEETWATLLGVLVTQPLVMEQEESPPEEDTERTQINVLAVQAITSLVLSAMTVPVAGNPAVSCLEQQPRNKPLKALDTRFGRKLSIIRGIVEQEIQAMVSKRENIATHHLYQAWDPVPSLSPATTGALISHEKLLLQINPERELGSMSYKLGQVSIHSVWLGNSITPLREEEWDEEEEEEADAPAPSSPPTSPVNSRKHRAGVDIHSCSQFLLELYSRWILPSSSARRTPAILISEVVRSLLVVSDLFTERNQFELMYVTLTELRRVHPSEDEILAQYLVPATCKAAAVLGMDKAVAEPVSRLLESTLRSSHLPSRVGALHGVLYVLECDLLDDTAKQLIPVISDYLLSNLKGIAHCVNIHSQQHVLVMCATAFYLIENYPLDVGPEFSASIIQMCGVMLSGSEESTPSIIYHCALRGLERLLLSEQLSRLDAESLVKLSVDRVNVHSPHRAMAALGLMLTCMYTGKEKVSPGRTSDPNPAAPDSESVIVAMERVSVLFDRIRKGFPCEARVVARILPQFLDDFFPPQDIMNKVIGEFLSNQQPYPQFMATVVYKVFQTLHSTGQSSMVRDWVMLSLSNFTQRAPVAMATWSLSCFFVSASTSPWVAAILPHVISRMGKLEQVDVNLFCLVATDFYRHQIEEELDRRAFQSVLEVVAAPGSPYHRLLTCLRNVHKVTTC

The test addresses Huntingtin (Homo sapiens) (UniProt P42858). The experiment in a line: mutant huntingtin-calmodulin interaction inhibitors – biochemical, AlphaScreen, primary screen (AID 1671202).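 Note: 0% = both proteins with DMSO and 100% = one protein alone.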 The following applies: AlphaScreen His-mHTT/GST-CaM binding, luminescence; at 15 µM, active compounds read high. (In general: In Alpha technology, singlet oxygen from a donor bead excites a nearby acceptor bead.)
Turning to `Cc1cccc(OCC(=O)N2CCCC(OCc3nc(C)no3)C2)c1` (stereo unspecified), the inhibition is -7.37% (inactive).
Take `CCCCN(CC)S(=O)(=O)c1ccc(Cl)cc1`: the inhibition was -36.2% (inactive).
In the case of `Cc1ccc(CCNC(=O)c2cc3n(n2)CCCN(Cc2ccc(Cl)cc2)C3=O)cc1` it was 27.7% (inactive); in that of `O=C(NCc1ccccc1Cl)c1cnn2c3c(cnc12)CCCCCC3`, -7% (inactive); in that of `CC1(C)C2CCC1(C)C(OCC(O)CN1CCOCC1)C2` (stereo unspecified), 2.6% (inactive).
In the case of `COc1nccnc1NS(=O)(=O)c1ccc(NC(=O)c2ccc(C(C)(C)C)cc2)cc1` it was 13.2% (inactive).
In the case of `CN1CCc2c(n(-c3ccccc3)c3ccccc23)C1=O` it was 56.8% (active); in that of `CCOC(=O)c1ccc(Oc2coc3c4c(ccc3c2=O)OCN(C2CCS(=O)(=O)C2)C4)cc1` (stereo unspecified), 6.6% (inactive); in that of `O=C(NCc1ccco1)C1CN(S(=O)(=O)c2cccs2)CC12CCCCC2` (stereo unspecified), 2.15% (inactive).
With `CC(C)n1c(C2CCN(S(=O)(=O)Cc3ccc(F)cc3Cl)C2)nc2ccncc21` (stereo unspecified), the inhibition was 9.49% (inactive).
Turning to `CCNC(=O)c1cccc(N2CCNC(c3ccccc3)C2)n1` (stereo unspecified), the inhibition is 2.6% (inactive).
In the case of `Cc1ccc(C)c(NC(=O)Cc2ccccc2)c1` it was 0.9% (inactive); in that of `COCCn1ccc2c(OCC(=O)Nc3cccc([N+](=O)[O-])c3)cccc2c1=O`, -19% (inactive).
In the case of `Cc1cc(C)c(NC(=O)CNC2CC(C)(C)NC(C)(C)C2)c(C)c1` it was -6.9% (inactive); in that of `Oc1cccc(N=Cc2cc(Cl)cc(Cl)c2O)c1`, 98% (active); in that of `COc1ccccc1OCC(=O)Nc1c2c(nn1-c1ccc(F)cc1)CS(=O)(=O)C2`, -5.8% (inactive).
As to `COc1cc(/C=C2\C(C)=C(C#N)c3nc(N)c(C#N)c(C)c32)ccc1O`, the inhibition is 60% (active).
On to `CN1CCN(Cc2c(O)ccc3c2OC(=Cc2cc4cc(Br)ccc4o2)C3=O)CC1`, for which the inhibition was 61.5% (active).
In the case of `Cc1cccc(NC(=O)c2cc(F)ccc2F)n1` it was -3% (inactive).
In the case of `Cc1ccc(NC(=O)O[C@H]2CCC23CCCCC3)cc1` it was -86.9% (inactive).
With `COc1cc(/C=C2/SC(=O)NC2=O)cc(Br)c1O` the figure was 7% (inactive); with `O=C(Nc1ccc(N2CCN(c3ccccc3)C2=O)nc1)c1ccc(F)cc1`, 1.4% (inactive); with `O=C(CC(C(=O)O)N1CCNCC1)Nc1ccc(OC(F)F)cc1` (stereo unspecified), -16.1% (inactive).
Regarding `CCOC1CCc2oc(-c3ccsc3)c(C#CC(C)(C)O)c21` (stereo unspecified), the inhibition was 11.3% (inactive).
As to `Cc1ccn2c(-c3csc(Nc4ccc(C(=O)O)cc4)n3)c(C)nc2c1`, the inhibition is -2% (inactive).
In the case of `CCCCN=C(C(=O)Nc1ccc(Cl)c(C(F)(F)F)c1)c1ccccc1NC(C)=O` it was 0% (inactive).
